Drawing on PubChem BioAssay, this text covers composite z-score, composite Z-score and z-score for 5 compounds.

One test addresses Albumin (Bos taurus) (UniProt P02769). Briefly: compounds binding labelled BSA control protein – biochemical, small-molecule microarray, Alexa647 label, 635/667 nm fluorescence, artefact control for SMM control protein annotation, profiling panel (AID 1118).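 Further: score merges 667 nm emission intensity and signal-to-noise per printed compound spot.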 The conditions noted are these: BSA-A647 binding, fluorescence 635 nm, higher = more signal.
Test [1] is described as follows: probe aXIP binding to arrayed compounds – biochemical, NeuroSMM set, 635/667 nm fluorescence, primary screen (AID 1119).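 Further: probe is the protein aXip251-270 applied at 1 µg/mL to compound-printed slides; binding of probe to printed compounds measured as 667 nm fluorescence plus signal to noise.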 Conditions: small-molecule microarray, higher = more signal, called active from +8 up or from −8 down.
A short description of test [2]: probe aNOTCH3 binding on compound microarray – biochemical, small-molecule microarray, 635/667 nm fluorescence, primary screen (AID 1120).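 Further: probe is a biotin-tagged antibody raised against NOTCH3 rather than NOTCH3 protein; score merges spot fluorescence near 667 nm with spot signal to noise.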 The conditions noted are these: higher = more signal.
Test [3] can be described thus: probe aNOTCH2 binding on compound microarray – biochemical, small-molecule microarray, 635/667 nm fluorescence, primary screen (AID 1121).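 Further: score merges feature fluorescence read at 667 nm with its signal to noise.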 Conditions: higher = more signal.
Test [4] concerns the target Carbonic anhydrase 2 (Homo sapiens) (UniProt P00918). Briefly: compounds binding carbonic anhydrase 2 – biochemical, small-molecule microarray, Alexa647-labelled CAII, profiling panel (AID 1122). The conditions noted are these: CAII-A647 binding fluorescence, higher = more signal.
Test [5] in a line: COS7 lysate on small-molecule microarray, probe aHis, 635 nm (AID 1123).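 Further: z-score combines 667nm fluorescence intensity with signal-to-noise per printed compound spot.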 The conditions noted are these: COS7 cell lysate, fluorescence, higher = more signal.
The nature of test [6]: probe aLAP1 signal on lysate-treated microarray – cell lysate, small-molecule microarray, COS7 lysate, primary screen (AID 1124).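 Further: lysate comes from COS7 cells expressing LAP1 and is applied at 0.3 µg/mL; score merges spot fluorescence near 667 nm with signal-to-noise over triplicate slides.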 The conditions noted are these: probe aLAP1, fluorescence, higher = more signal.
The test system of another test is Sam68 (KHDRBS1). Nature of the test: compounds binding KHDRBS1 protein – biochemical, small-molecule microarray, 635 nm fluorescence, primary screen (AID 1125).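 Further: score merges 667 nm channel intensity with signal to noise over triplicate slides.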 The conditions noted are these: higher = more signal.
Test [7] has as its system Chordin-like protein 2 (CHRDL2). Nature of the test: compounds binding chordin-like 2 – biochemical, small-molecule microarray, 635 nm fluorescence, primary screen (AID 1126).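 Further: printed compound slides probed with Chrdl2 protein at 4 µg/mL for 1 h at 4 C; score merges 667 nm emission intensity with signal to noise over three replicate slides.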 The conditions noted are these: fluorescence 635 nm, higher = more signal.
The target in test [8] is Concanavalin-A (Canavalia ensiformis) (UniProt P02866). Nature of the test: compounds binding concanavalin A lectin – biochemical, small-molecule microarray, Alexa647 label, 635 nm, artefact control for SMM control protein annotation, primary screen (AID 1127).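 Further: z combines 667 nm emission intensity with signal-to-noise across three replicate slides.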 Conditions: ConA-A647 binding fluorescence, higher = more signal.
Test [9] in a line: compounds binding Alexa647 anti-His antibody – biochemical, small-molecule microarray, 635 nm fluorescence, artefact control for SMM control protein annotation, primary screen (AID 1128).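 Further: score merges feature fluorescence with signal-to-noise for each printed compound spot.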 The conditions noted are these: higher = more signal.
Test [10] relates to Human papillomavirus type 1a E7 protein (residues 1-88). Briefly: HPV1a E7 small-molecule binders, primary screen, biochemical, small-molecule microarray, residues 1-88, 635 nm (AID 1129). The conditions noted are these: small-molecule microarray binding, fluorescence 635 nm; higher = more signal.
The target in test [11] is Focal adhesion kinase 1 (Homo sapiens) (UniProt Q05397). Briefly: PTK2 protein binding on printed compound slides – biochemical, small-molecule microarray, 635/667 nm fluorescence, BSA, DTT, primary screen (AID 1130).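 Further: composite of spot emission at 667 nm and signal to noise over triplicate slides.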 Conditions: 635 nm fluorescence, higher = more signal.
The test system of test [12] is Fibrinogen (Alexa647-labelled). Briefly: Alexa647-fibrinogen binding to printed small molecules – biochemical, small-molecule microarray, 635/667 nm fluorescence, artefact control for SMM control-protein annotation, profiling panel (AID 1131).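 Further: z-score merges 667 nm fluorescence with per-spot signal-to-noise over triplicate slides.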 Conditions: fibrinogen-A647 binding fluorescence, higher = more signal.
The target of test [13] is Follistatin (Homo sapiens) (UniProt P19883). Nature of the test: FST protein binding to printed compounds – biochemical, small-molecule microarray, 635/667 nm fluorescence, primary screen (AID 1132). The conditions noted are these: 635 nm fluorescence, higher = more signal.
In test [14] the target is Fibroblast growth factor 2 (Homo sapiens) (UniProt P09038). Briefly: basic fibroblast growth factor binding to printed compounds – biochemical, small-molecule microarray, 635/667 nm fluorescence, primary screen (AID 1133). Conditions: FGF2, fluorescence 635/667, higher = more signal.
Test [15] in a line: JC-1 mitochondrial potential readout, lung cancer cells – cell-based, A549, JC-1 fluorescence, basal, 24 h, 100 nL, profiling panel (AID 1138).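 Further: A549 lung adenocarcinoma cells under basal conditions with no added stimulus; test concentration not given here.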 Conditions: higher = more signal.
The subject of a further test is Lefty1. Briefly: Lefty1 protein binding to printed compounds – biochemical, small-molecule microarray, 635/667 nm fluorescence, primary screen (AID 1139). The conditions noted are these: fluorescence 635/667, higher = more signal.
Test [16] has as its system wheat germ agglutinin (Triticum aestivum), Alexa647-labelled. Nature of the test: Alexa647-WGA lectin binding to printed small molecules – biochemical, small-molecule microarray, 635/667 nm fluorescence, artefact control for SMM control-protein annotation, profiling panel (AID 1140).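 Further: score merges 667 nm feature emission with signal to noise over triplicate slides.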 The conditions noted are these: WGA-A647 binding, 635 nm fluorescence, higher = more signal.

The target of test [17] is Luciferin 4-monooxygenase (Photinus pyralis) (UniProt P08659). Nature of the test: inhibition of purified Photinus pyralis luciferase – biochemical, luminescence, purified enzyme, 2006 set, primary screen (AID 1141).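 Further: cell-free assay with purified firefly luciferase at 100 ng per well in PBS; test concentration not given here.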 The conditions noted are these: purified firefly luciferase, SteadyGlo luminescence, 30 min; higher = more signal, called active from +8 up or from −8 down.

The source made the active and inactive calls.

Chain of Focal adhesion kinase 1 (Homo sapiens) (Q05397 whole entry, looked up): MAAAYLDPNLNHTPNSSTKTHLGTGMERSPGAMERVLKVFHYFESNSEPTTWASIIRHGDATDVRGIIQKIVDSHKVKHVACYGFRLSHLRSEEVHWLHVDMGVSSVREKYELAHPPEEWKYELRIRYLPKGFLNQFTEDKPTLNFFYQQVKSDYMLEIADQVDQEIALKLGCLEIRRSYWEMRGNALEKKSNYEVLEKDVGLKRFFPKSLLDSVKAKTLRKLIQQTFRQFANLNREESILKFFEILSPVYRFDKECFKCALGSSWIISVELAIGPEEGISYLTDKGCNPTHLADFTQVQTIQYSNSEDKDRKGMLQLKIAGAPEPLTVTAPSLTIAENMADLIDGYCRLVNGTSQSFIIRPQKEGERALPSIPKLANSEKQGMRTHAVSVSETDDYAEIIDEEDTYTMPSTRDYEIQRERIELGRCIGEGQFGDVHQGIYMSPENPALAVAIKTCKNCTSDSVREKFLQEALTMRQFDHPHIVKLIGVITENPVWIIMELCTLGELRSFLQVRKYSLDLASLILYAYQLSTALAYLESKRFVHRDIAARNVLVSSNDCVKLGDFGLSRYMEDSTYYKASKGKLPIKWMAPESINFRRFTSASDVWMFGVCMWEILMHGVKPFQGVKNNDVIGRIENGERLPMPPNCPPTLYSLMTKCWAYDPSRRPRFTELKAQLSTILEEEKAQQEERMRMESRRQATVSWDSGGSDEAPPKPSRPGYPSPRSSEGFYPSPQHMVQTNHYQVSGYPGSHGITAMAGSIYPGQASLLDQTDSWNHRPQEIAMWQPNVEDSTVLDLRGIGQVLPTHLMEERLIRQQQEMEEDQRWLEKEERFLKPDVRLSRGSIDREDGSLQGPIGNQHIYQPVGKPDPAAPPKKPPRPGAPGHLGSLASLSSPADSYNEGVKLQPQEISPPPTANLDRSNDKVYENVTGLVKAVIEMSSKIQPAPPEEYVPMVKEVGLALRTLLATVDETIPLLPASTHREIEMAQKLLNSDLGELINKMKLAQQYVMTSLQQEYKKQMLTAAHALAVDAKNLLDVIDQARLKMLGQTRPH
Chain of Concanavalin-A (Canavalia ensiformis) (P02866 whole entry, looked up): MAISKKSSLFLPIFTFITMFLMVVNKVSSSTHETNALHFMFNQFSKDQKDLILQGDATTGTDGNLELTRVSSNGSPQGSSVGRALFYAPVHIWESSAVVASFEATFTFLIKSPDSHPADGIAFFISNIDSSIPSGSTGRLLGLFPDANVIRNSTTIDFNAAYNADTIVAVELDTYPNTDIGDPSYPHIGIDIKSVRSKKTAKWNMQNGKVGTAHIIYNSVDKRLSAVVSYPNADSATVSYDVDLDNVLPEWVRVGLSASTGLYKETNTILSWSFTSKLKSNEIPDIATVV
Chain of Follistatin (Homo sapiens) (P19883 whole entry, looked up): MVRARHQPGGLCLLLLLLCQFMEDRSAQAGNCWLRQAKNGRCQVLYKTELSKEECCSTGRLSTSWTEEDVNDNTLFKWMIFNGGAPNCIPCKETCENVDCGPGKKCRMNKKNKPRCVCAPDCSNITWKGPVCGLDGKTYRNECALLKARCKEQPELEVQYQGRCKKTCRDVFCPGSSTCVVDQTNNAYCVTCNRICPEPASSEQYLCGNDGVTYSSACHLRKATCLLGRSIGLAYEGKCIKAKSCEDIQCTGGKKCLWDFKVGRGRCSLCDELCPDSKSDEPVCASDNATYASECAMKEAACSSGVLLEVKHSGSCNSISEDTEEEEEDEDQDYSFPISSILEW
Chain of Albumin (Bos taurus) (P02769 whole entry, looked up): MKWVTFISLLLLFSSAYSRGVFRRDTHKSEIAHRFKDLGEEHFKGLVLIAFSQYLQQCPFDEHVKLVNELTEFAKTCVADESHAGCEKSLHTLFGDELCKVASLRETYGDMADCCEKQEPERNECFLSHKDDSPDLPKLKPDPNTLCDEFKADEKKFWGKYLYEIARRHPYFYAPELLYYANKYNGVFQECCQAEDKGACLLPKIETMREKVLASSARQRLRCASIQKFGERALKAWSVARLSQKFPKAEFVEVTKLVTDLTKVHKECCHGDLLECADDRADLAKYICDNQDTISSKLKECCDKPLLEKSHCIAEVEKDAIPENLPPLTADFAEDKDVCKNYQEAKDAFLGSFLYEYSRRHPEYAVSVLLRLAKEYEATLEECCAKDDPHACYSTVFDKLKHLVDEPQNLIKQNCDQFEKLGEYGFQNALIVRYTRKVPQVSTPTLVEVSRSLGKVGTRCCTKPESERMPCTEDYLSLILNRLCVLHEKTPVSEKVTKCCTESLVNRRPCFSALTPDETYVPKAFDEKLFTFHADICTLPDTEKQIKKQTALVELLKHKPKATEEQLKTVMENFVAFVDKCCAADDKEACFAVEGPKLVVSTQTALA
Chain of Luciferin 4-monooxygenase (Photinus pyralis) (P08659 whole entry, looked up): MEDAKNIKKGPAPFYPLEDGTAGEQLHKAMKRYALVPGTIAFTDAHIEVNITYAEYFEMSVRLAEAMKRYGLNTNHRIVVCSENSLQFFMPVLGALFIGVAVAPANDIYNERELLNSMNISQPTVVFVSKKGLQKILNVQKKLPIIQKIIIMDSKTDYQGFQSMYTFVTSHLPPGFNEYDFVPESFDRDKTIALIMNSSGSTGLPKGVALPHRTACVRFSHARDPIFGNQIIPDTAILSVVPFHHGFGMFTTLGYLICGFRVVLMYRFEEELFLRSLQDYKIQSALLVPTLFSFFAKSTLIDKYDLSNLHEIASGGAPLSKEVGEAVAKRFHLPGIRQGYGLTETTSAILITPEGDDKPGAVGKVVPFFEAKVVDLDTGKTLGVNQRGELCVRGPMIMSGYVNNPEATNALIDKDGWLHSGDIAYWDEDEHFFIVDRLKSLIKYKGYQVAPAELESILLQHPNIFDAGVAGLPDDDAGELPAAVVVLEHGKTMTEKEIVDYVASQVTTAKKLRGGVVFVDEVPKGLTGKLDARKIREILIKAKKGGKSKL
Chain of Fibroblast growth factor 2 (Homo sapiens) (P09038 whole entry, looked up): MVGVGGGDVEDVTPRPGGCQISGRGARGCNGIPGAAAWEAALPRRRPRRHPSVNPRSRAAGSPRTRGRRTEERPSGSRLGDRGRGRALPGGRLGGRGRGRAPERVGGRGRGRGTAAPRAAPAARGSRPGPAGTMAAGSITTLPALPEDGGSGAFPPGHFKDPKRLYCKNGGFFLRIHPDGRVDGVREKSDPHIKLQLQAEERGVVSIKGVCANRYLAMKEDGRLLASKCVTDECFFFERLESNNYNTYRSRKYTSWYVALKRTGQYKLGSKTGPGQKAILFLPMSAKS

For the compound `CCCCCCCCCCC(O)C1C=CC2C(=O)N(C)C(=O)C2N1Nc1ccccc1` (stereo not given), the composite z-score with Albumin (Bos taurus) is 0.0703; in test [2], -0.0975; in [3], -0.271; in test [4] it was -0.0594; in test [5], 0.907; in test [6], 0.478. Further, the composite z-score was -1.52 with Sam68 (KHDRBS1); -1.84 in test [7]; -0.834 in test [8]; -0.901 in test [9]; -0.339 in test [10]; 0.365 in test [11]. The composite z-score in test [12] was -0.624; in test [13], -1.68; in test [14] it was -1.84; in the test with Lefty1 it was -1.75; in test [16] it was -0.848. Also, in [1], the composite Z-score is 0.636 (inactive). Besides, the values for the z-score in test [15] and in [17] were 0.172 and -0.319 (inactive), respectively.
Regarding `CCCCCCc1nc(-c2ccc(OC)nc2)c(C)c2c1[Si](C(C)C)(C(C)C)OC2`, the composite z-score was -0.854 in the test with Albumin (Bos taurus); -0.122 in test [2]; -0.12 in test [3]; -0.195 in [4]; -0.039 in test [5]; -0.459 in test [6]. For the same compound, the composite z-score was 0.18 in the test with Sam68 (KHDRBS1); 0.492 in test [7]; -0.141 in test [8]; 0.975 in test [9]; -0.461 in test [10]; 0.0484 in [11]. Besides, the composite z-score was -0.52 in test [12]; 0.553 in test [13]; 0.0695 in test [14]; 0.524 with Lefty1; -0.491 in [16]. Moreover, the composite Z-score in test [1] is 0.268 (inactive). Moreover, the values for the z-score in test [15] and in [17] were -0.498 and 0.146 (inactive), respectively.
As for `COc1ccc([Si](C)(C)[C@@H]2[C@@H](CC(=O)N3CCC[C@H]3CO)O[C@]3(C(=O)N(Cc4cccc(N5C(=O)c6cccc7cccc5c67)c4)c4ccccc43)[C@H]2C)cc1`, the composite z-score with Albumin (Bos taurus) was 0.601; in [2] it was -0.0701; in test [3], -0.166; in [4], 0.394; in test [5] it was 0.386; in [6] it was 0.104. The composite z-score in the test on Sam68 (KHDRBS1) is 0.905; in test [7], 0.568; in test [8], 1.13; in [9] it was 1.2; in [10] it was 1.03; in test [11], 0.948. Moreover, the composite z-score was determined as 0.584 in test [12]; 1.16 in test [13]; 1.43 in [14]; 0.839 with Lefty1; 1.21 in [16]. Moreover, the composite Z-score in test [1] is 0.681 (inactive). Further, the z-score was -0.0137 in [15] and -0.0921 (inactive) in test [17].
As for `O=C1c2ccccc2[C@@]2(Cc3ccccc3N(CC(F)(F)F)C2=O)[C@H](c2ccc(CO)cc2)N1Cc1ccccc1`, the composite z-score with Albumin (Bos taurus) is -0.507; in test [2] it was 0.0698; in test [3], -0.219; in test [4] it was -0.13; in test [5] it was -0.211; in test [6], 0.0163. Also, the composite z-score with Sam68 (KHDRBS1) is 0.166; in [7], 0.62; in test [8], 0.0118; in [9], -0.713; in test [10] it was -0.404; in [11], -0.282. Besides, the composite z-score was -0.243 in [12]; 0.932 in test [13]; 1.4 in [14]; 0.759 in the test on Lefty1; 0.0111 in [16]. Further, the composite Z-score in test [1] is -0.207 (inactive). Besides, the z-score in test [15] is -0.772; in test [17], 0.746 (inactive).
On to `C=C(C(=O)CC[C@@H](OC(=O)c1cccnc1)c1cccc(OCCO)c1)C(C)C`, for which the composite z-score with Albumin (Bos taurus) is -0.176; in test [2] it was 0.0286; in [3], -0.141; in [4], 0.14; in test [5], -0.588; in test [6] it was 1.3. Also, the composite z-score was -0.588 in the test on Sam68 (KHDRBS1); -0.114 in test [7]; 0.297 in test [8]; 0.317 in test [9]; -0.4 in test [10]; -0.896 in test [11]. The composite z-score in [12] turned out to be 0.496; in [13] it was 0.866; in test [14], 1.33; in the test with Lefty1, 1.13; in test [16], 0.386. Besides, in test [1], the composite Z-score was 0.437 (inactive). The z-score was 0.313 in test [15] and -0.128 (inactive) in [17].
